# Measurements taken from PubChem BioAssay (NCATS).
# Assay: qHTS profiling of the MIPE4 collection as inhibitors of Plasmodium falciparum (HB3) proliferation (AID 743347);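 also: plate controls were DMSO vehicle wells for no effect and artemisinin wells for full effect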
# Conditions: P. falciparum HB3 in erythrocytes, SYBR Green DNA, 72 h; at 28.5 µM (top of the series) unless noted
# Procedure, shortened: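 Parasite DNA was quantified by SYBR Green I fluorescence (ex 485, em 535 nm) after overnight lysis in saponin/Triton buffer at room temperature. Cultures at 0.3% parasitemia and 2.5% hematocrit were first exposed to compound for 72 h at 37 C; signals were normalised to artemisinin (0.29 uM) and vehicle wells.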
row,SMILES,"growth, % of control"
1,COc1ccc2cc([S+]([O-])Cc3ncc(C)c(OC)c3C)nc2c1,41.2%
2,CN(N=O)C(=O)N[C@H]1C(O)OC(CO)[C@@H](O)[C@H]1O (stereo partly specified),68.3%
3,Oc1ccc(-c2ccc(-c3cc(Nc4cccc(CNC5CC5)c4)n[nH]3)cc2)c(O)c1,3.25%
4,C[C@H]1COc2c(N3CCN(C)CC3)c(F)cc3c(=O)c(C(=O)O)cn1c23,60.4%
5,NC(=NCCCCCCN=C(N)N=C(N)Nc1ccc(Cl)cc1)N=C(N)Nc1ccc(Cl)cc1,6.76%
6,C[C@@H](Cc1cc2c(c(C(N)=O)c1)N(CCCO)CC2)NCCOc1ccccc1OCC(F)(F)F,85.9%
7,O=C(Nc1cc2cc[nH]c2cn1)c1ccccc1,75.4%
8,Cc1ccc(O)c(C(CCN(C(C)C)C(C)C)c2ccccc2)c1 (stereo unspecified),19.1%
9,C[C@@H](Oc1ccc2[nH]nc(C=Cc3cnn(CCO)c3)c2c1)c1c(Cl)cncc1Cl,5.78%
10,COc1cc2c(cc1O)CCC1C2CC[C@@]2(C)C1CC[C@@H]2O (stereo partly specified),59.7%
11,Nc1nc2c(c(=O)[nH]1)N(C=O)[C@H](CNc1ccc(C(=O)N[C@@H](CCC(=O)O)C(=O)O)cc1)CN2,103%
12,COc1ccc(C(C)=O)c(O)c1,95.8%
13,Cc1ccc2nc(NCCN)c3ncc(C)n3c2c1,81.1%
14,CC(C=CC=C(C)C=CC1=C(C)CCCC1(C)C)=CC=CC=C(C)C=CC=C(C)C=CC1=C(C)CCCC1(C)C,7.95%
15,CCOC(=O)[C@@H](N)Cc1ccc(-c2cc(O[C@H](c3ccc(Cl)cc3-n3ccc(C)n3)C(F)(F)F)nc(N)n2)cc1,15.8%
16,C=C1C(=CC=C2CCC[C@]3(C)[C@@H]([C@H](C)CCCC(C)(C)O)CC[C@@H]23)C[C@@H](O)C[C@@H]1O,9.14%
